# Bioassay records deposited in PubChem BioAssay by National Center for Advancing Translational Sciences (NCATS).
# FMDV antiviral – High Throughput Screening for Foot and Mouth Disease Virus Antivirals; FMDV antiviral cell-based qHTS; 1.2% of 410,000 active; Potency, µM (doses to about 57.9 µM), without a hit: at the top dose activity change, negative = inhibition, hits mostly inhibitors; calls by dose curve; tested in HEK293T cells; note: read-out not given here; potency is the fitted concentration of half-maximal effect; nearly all actives have a fitted effect of over 45% in size
# HCMV inh – qHTS Assay for inhibitors of the human cytomegalovirus (HCMV) | HFF cells, HCMV-luciferase reporter, 72 h; active compounds read low | activity change, negative = inhibition, % at 57.5 µM | 4.5% of 410,000 active; in the data active = activity change below about -60%; inconclusive = no clear call, values can overlap the other calls; inactive = above about -39%
#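 Steps: HFFs plated, 16 h 37C; compounds added; HCMV-luciferase added to MOI 1 PFU/cell; 72 h 37C; OneGlo reagent, 5 min room temperature; luminescence read, normalized to controls.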
# Vaccinia mCherry – qHTS for Stage-Specific Inhibitors of Vaccinia Orthopoxvirus: mCherry Reporter Primary qHTS; Vaccinia virus mCherry reporter infection, fluorescence; Potency, µM (top dose mostly 36.5 µM), for inactives: at the top dose activity change, negative = inhibition, hits mostly inhibitors; 0.63% of 310,000 active; AID 720579, 2013; calls by dose curve; tested in A549 cells; note: potency is the fitted concentration of half-maximal effect; nearly all actives have a fitted effect of over 35% in size
# LASV entry inh – qHTS for Inhibitors of binding or entry into cells for Lassa Virus | Potency, µM (series often up to 37.9 µM), for inactives: at the top dose activity change, negative = inhibition, actives largely listed as inhibitors | AID 540256, 2011 | 1.2% of 300,000 active | Lassa virus pseudotype entry inhibition, cell reporter; calls by dose curve; tested in HEK293 cells; note: potency is the fitted concentration of half-maximal effect; nearly all actives have a fitted effect of over 50% in size
# VACV Venus inh – qHTS for Stage-Specific Inhibitors of Vaccinia Orthopoxvirus: Venus Reporter Primary qHTS. Vaccinia virus Venus reporter expression, fluorescence. Potency, µM (top dose mostly 36.5 µM), without a hit: top-dose activity change, negative = inhibition, actives largely listed as inhibitors. 0.46% of 330,000 active; calls by dose curve; tested in A549 cells; note: potency is the fitted concentration of half-maximal effect; nearly all actives have a fitted effect of over 30% in size
# Marburg entry inh – qHTS for inhibitors of binding or entry into cells for Marburg Virus | Marburg virus pseudotyped entry inhibition, cell reporter | Potency, µM (highest dose often 37.8 µM), for inactives: at the top dose activity change, negative = inhibition, hits mostly inhibitors | 1.8% of 300,000 active; calls by dose curve; tested in HEK293 cells; note: potency is the fitted concentration of half-maximal effect
# * = called active by the depositor; i = inactive; u = inconclusive; x = not tested or not shown; [ ] = another dose, or the depositor's remark. Hits are enriched below; roughly 6.5% of the tested compounds scored in any of these assays. % is set by controls: 0 for no effect and ±100 for the full control effect.
SMILES,FMDV antiviral,HCMV inh,Vaccinia mCherry,LASV entry inh,VACV Venus inh,Marburg entry inh
COc1cccc(C(=O)N2c3nc(-c4ccco4)nn3C3(CCCCC3)[C@@H]3CCCC[C@@H]32)c1,-27%,-64*,-2%,6%[46.1 µM],3%,-7%[46.1 µM]
COC(=O)c1ccc(CC2(C)C(=O)Nc3ccc(OC(F)(F)F)cc32)o1 (centres undefined),-22%,-9,-7%,x,-17%,x
COc1ccc(C(=O)Nc2nc(-c3nnn(-c4ccc(F)cc4F)c3C)ns2)cc1,u,-104*,u,u,u,x
COc1ccc(C(=O)Nc2ccc(Cl)c(S(=O)(=O)Nc3ccccc3OC)c2)cc1,-9%,-93*,u,u,u,2.8µM*
Cc1ccc(C)c(S(=O)(=O)NCc2nc(N3CCCC3)c3cc(Cl)ccc3n2)c1,-1%,x,-9%,x,-5%,x
Cc1cc(NN=Cc2ccccn2)nc2c(C)cccc12,x,-16,x,x,x,x
CN(c1ccc(OCC(=O)Nc2ccc3[nH]c(=O)[nH]c3c2)cc1)S(=O)(=O)c1ccc(Cl)cc1,-8%,-1,x,23µM*,x,u
CCC1CN(CCNC(=O)c2ccc(N3CCOCC3)cc2)Cc2cc(OC)ccc2O1 (centres undefined),-5%,x,-19%,x,-11%,x
C(=Nc1ccc(/C=C/c2ccnc3ccccc23)cc1)c1ccco1,x,x,-18%,x,-16%,x
C/C(CC(=O)Nc1ccc([N+](=O)[O-])cc1)=N\NC(=O)c1ccccc1[N+](=O)[O-],-10%,1,-2%,13%,-18%,22%
CCCCn1c(SCc2nnc(-c3ccccc3)o2)nc2c1c(=O)n(C)c(=O)n2C,0%,-66*,-14%,35%[14.3 µM],-9%,-21%
CC(C)(C)C(=O)Nc1cccc(C(=O)OCc2cc(=O)n3nc(C4CC4)sc3n2)c1,u,14,-14%,-29%[46.1 µM],-10%,x
Cc1ccsc1CCN1C(=O)N(c2ccc(F)cc2)C(=O)C1CC(=O)Nc1ccccc1 (centres undefined),-1%,-9,-12%,-28%[46.1 µM],-21%,u
Nc1ccn(C2OC(CCl)C(O)C2O)c(=O)n1 (centres undefined),-9%,-61*,u,x,u,x
Oc1ccc(NCc2ccccc2OCc2ccccc2)cc1,17%,u,16%,u,19%,u
CNc1ccccc(C(=O)/C=C/c2ccccc2OC)c1=O,u,39,-24%,u,u,11µM*
CCc1ccc2c(c1)C(=O)CCC2,12%,-19,i,26%[46.1 µM],-12%,1%[46.1 µM]
O=C1C=C[C@]23OCC[C@@]2(c2ccccc2)CCCC3=C1,x,-4,x,x,x,x
CCCn1c(=O)n(-c2cc(Cl)c(OC)cc2OC)c(=O)c2c3c(sc21)CN(C(C)=O)CC3,2%,-4,-7%,x,-14%,12%[46.1 µM]
COc1ccc(CC(=O)NNC(=O)CCC(=O)Nc2cc(C)ccc2C)cc1,-9%,-104*,-18%,-8%,-9%,-8%[46.1 µM]
Cc1ccc(NS(=O)(=O)c2ccc(C(=O)N3CCN(c4ccccn4)CC3)cc2)cc1,18µM*,u,x,-14%,-27%,-24%
O=C(Nc1ccc(OC(=O)N2CCCC2)cc1)N1CCOCC1,0%,10,-17%,7%,-1%,9%
O=S(=O)(c1cc(F)ccc1F)N1CCN(c2ccccn2)CC1,-20%,-8,x,x,x,x
CCC(NC(=O)C1(C)CC1(Br)Br)c1ccc(C)cc1 (centres undefined),-20%,-72*,x,0%,-26%,-7%
COC(=O)C1=C(c2ccccc2OCc2ccccc2)C[C@@H]2CC[C@H]1N2C(=O)NCCOc1ccccc1Cl,-25%,-73*,-15%,x,u,1%
SMILES,FMDV antiviral,HCMV inh,Vaccinia mCherry,LASV entry inh,VACV Venus inh,Marburg entry inh
O=S(=O)(c1ccc2ccccc2c1)N(C[C@@H](O)CN1CCOCC1)c1ccccc1,x,x,x,x,x,19%
CCN(c1ccccc1)S(=O)(=O)c1cc(NC(=O)Nc2ccccc2C#N)ccc1Cl,u,-68*,u,-2%,-29%,16%
CNc1ccc(Br)cc(C(=O)/C=C/c2cccc(OC)c2OC)c1=O,1%,-92*,x,-21%,x,11%
O=c1[nH]c2ccccc2n1C1CCN(C(c2cc3ccccc3o2)c2nnnn2-c2ccc3c(c2)OCCO3)CC1 (centres undefined),35µM*,-99*,u,x,u,x
CC(C)OCc1cc(CN2CCN(c3cccc(C(F)(F)F)c3)CC2)c(O)c2ncccc12,-25%,-98*,4µM*,u,-27%[7.34 µM],u
CCOc1ccccc1C(=O)N/N=C/c1coc2ccc(Cl)cc2c1=O,-3%,-74*,i,u,-16%,u
CCN(CC)S(=O)(=O)c1ccc(C)c(NC(=S)Nc2cccc(S(=O)(=O)N3CCCCCC3)c2)c1,u,-77*,i,u,-20%,u
COc1ccc(C2Nc3ccccc3C(=O)N2Cc2ccco2)cc1OC (centres undefined),x,x,-3%,x,-15%,x
CC[n+]1c(-c2ccc(C)cc2)csc1Nc1c(C)n(C)n(-c2ccccc2)c1=O,32µM*,-88*,-24%,u,-27%,u
CCN(c1ccccc1)S(=O)(=O)c1c(C)nc2scc(C)n2c1=O,7%,-11,1%,-2%[46.1 µM],-5%,7%[46.1 µM]
Clc1ccc2c(c1)C1OCCC1C(c1ccco1)N2 (centres undefined),10%,152,u,0%,-16%,-14%
Cc1c(OCC(=O)NCCCN2CCCC2=O)ccc2c3c(c(=O)oc12)CCC3,-7%,u,x,x,x,x
Cc1ccc(NC(=O)CN2C=NS(=O)(=O)c3ccccc32)c(C)c1,16%,-3,-7%,28%[46.1 µM],-6%,x
CCCOc1cccc(C(=O)NC(=S)Nc2cccc(C(F)(F)F)c2)c1,x,u,-9%,u,-12%,4%
Cc1cccc(C)c1NC(=O)C(CCc1ccccc1)N(C(=O)c1ccc(F)cc1)c1ccccc1F (centres undefined),x,-70*,x,x,x,x
O=C(NCCCN1CCOCC1)C(=O)N/N=C/c1ccccc1Cl,21%,2,x,x,x,x
Cc1ccc(NC(=O)CSC2=C(C#N)C(c3ccc4c(c3)OCO4)C3=C(CCCC3=O)N2)c(C)c1 (centres undefined),-18%,-65*,x,u,x,-27%
NC(c1ccc(F)c(F)c1)c1nc(-c2ccc3ccccc3c2)cs1 (centres undefined),27%,-82*,u,x,3%,x
CC1CC2(CCCC2)Nc2ccc(F)cc21 (centres undefined),-12%,u,x,x,x,x
COc1ccc(N2C3=C(CC4=C2CC(C)(C)CC4=O)C(=O)CC(C)(C)C3)cc1,x,-99*,u,-31%,-26%,u
CCOc1ccc(C(=O)Nc2ccc3nc(Nc4cccc(C(F)(F)F)c4)cc(C)c3c2)cc1OCC,0%,-62*,3%,0%[46.1 µM],-6%,x
CCNC(=S)N1CCN(Cc2ccc3c(c2)OCO3)CC1,15%,-22,x,x,x,x
